The source of these data is PubChem BioAssay.

A word on the inhibition: it is the relative decrease from the control value, in per cent.

The nature of assay [1]: antimalarial activity against Dd2 strain (AID 2302;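 active = growth inhibition above 50% at the single 2 µM test dose, taken to imply half-maximal potency below 2 µM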;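 note: 0% = DMSO untreated growth and 100% = chloroquine plus artemisinin killed control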). The settings on record: P. falciparum Dd2 in RBCs, LDH growth readout, 72 h; at 2 µM; active compounds read high.
Assay [2] can be described thus: human hepatoma cell viability loss – ATP luminescence, cytotoxicity control for P. falciparum antimalarial project, primary screen (AID 2303;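 active = inhibition above 50%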;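 note: 0% = DMSO wells and 100% = digitonin-killed cells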). The settings on record: HepG2 viability, 24-48 h, at 10 µM, active compounds read high.
Assay [3] deals with L-lactate dehydrogenase (Plasmodium falciparum (isolate CDC / Honduras)) (UniProt Q27743). Kind of assay: PfLDH activity inhibition – cell lysate, 3D7 strain, counter-screen for P. falciparum growth inhibition project (AID 2304).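 Note: 0% = vehicle and 100% = reference inhibitor.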 The settings on record: P. falciparum 3D7 crude extract, LDH APAD/NBT absorbance; at 2 µM; active compounds read high.
Assay [4] is described as follows: inhibition of 3D7 malaria parasite growth – strain 3D7 (AID 2306).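 Note: 0% = DMSO wells and 100% = chloroquine plus artemisinin control wells.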 The settings on record: P. falciparum 3D7 erythrocytic growth, LDH absorbance, 72 h; at 2 µM; active compounds read high.
The target of assay [5] is Calcium-dependent protein kinase 1 (Plasmodium falciparum (isolate 3D7)) (UniProt P62344). The assay can be described thus: PfCDPK1 kinase inhibitors, biochemical, TCAMS library (AID 1159585; cut-off not given, nearly all actives have IC50 up to about 0.98 µM;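 note: inhibitors leave more ATP so luminescence rises with inhibition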). The settings on record: recombinant PfCDPK1, Kinase-Glo ATP depletion luminescence.
Assay [6] addresses Plasmodium falciparum protein kinase 6 (PK6, PF3D7_1337100) (UniProt Q8IDW1). Kind of assay: PfPK6 kinase inhibitors, biochemical, TCAMS library (AID 1159586). The settings on record: recombinant PfPK6, Kinase-Glo ATP depletion luminescence. For orientation: Kinase-Glo measures the ATP left after a reaction by luminescence.
Assay [7] concerns the target Protein kinase 7 (PK7), Plasmodium falciparum 3D7 (PF3D7_0213400) (UniProt Q7YTF7). The assay can be described thus: inhibition of Plasmodium PK7 catalytic activity – biochemical, TCAMS antimalarial set, Kinase-Glo luminescence (AID 1159587). To be noted: recombinant PfPK7, Kinase-Glo ATP depletion luminescence.
In assay [8] the target is Calcium-dependent protein kinase 4 (Plasmodium falciparum (isolate 3D7)) (UniProt Q8IBS5). Kind of assay: PfCDPK4 kinase inhibitors, biochemical, TCAMS library (AID 1159588; cut-off not given, nearly all actives have IC50 up to about 0.91 µM). To be noted: recombinant PfCDPK4, Kinase-Glo ATP depletion luminescence.

Values without a mark were called inactive. For some of these results: Potency and affinity values are given separately. Calls of active or inactive are those of the source. Unless noted, the rule behind the calls is not given here.

Chain of L-lactate dehydrogenase (Plasmodium falciparum (isolate CDC / Honduras)) (Q27743 whole entry, looked up): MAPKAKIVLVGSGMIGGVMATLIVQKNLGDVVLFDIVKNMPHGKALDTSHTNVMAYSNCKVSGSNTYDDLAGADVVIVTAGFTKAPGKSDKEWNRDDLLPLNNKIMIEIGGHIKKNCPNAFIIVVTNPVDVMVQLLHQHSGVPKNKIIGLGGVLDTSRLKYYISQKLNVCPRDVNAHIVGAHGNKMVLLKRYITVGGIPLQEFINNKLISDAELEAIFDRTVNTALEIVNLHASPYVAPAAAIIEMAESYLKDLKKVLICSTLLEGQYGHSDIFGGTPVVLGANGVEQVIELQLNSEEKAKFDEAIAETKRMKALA
Chain of Plasmodium falciparum protein kinase 6 (PK6, PF3D7_1337100) (Q8IDW1 1-305): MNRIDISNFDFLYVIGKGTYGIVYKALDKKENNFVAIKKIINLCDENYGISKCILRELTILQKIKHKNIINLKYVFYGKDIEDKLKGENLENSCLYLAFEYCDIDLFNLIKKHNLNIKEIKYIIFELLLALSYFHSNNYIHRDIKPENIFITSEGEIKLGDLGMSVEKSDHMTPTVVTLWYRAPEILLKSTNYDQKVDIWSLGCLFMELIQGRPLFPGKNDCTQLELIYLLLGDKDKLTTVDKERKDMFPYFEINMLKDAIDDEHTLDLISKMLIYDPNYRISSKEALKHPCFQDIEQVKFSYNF
Chain of Calcium-dependent protein kinase 4 (Plasmodium falciparum (isolate 3D7)) (Q8IBS5 whole entry, looked up): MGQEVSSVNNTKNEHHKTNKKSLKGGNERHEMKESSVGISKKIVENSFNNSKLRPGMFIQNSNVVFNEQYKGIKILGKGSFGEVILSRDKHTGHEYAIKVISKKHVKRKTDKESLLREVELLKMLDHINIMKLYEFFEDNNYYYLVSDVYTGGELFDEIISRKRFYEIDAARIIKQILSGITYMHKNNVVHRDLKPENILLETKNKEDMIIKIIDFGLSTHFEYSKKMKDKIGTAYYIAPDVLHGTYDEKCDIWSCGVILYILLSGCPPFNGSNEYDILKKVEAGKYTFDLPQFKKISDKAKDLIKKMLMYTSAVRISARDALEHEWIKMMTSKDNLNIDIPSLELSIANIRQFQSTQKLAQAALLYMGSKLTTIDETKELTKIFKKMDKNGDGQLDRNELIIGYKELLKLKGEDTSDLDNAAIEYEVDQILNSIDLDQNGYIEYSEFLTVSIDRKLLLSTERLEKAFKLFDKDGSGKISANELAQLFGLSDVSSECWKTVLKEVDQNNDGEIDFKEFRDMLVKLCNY
Chain of Protein kinase 7 (PK7), Plasmodium falciparum 3D7 (PF3D7_0213400) (Q7YTF7 1-343): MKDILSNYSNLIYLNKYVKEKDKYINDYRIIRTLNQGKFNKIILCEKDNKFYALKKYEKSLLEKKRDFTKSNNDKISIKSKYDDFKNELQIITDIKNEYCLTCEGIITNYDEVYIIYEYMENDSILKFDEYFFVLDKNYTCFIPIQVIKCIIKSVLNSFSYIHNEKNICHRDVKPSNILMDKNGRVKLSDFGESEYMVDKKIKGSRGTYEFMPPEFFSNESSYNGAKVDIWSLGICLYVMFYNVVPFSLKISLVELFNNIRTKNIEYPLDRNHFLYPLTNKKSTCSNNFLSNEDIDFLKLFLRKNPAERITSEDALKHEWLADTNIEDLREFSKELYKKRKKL
Chain of Calcium-dependent protein kinase 1 (Plasmodium falciparum (isolate 3D7)) (P62344 whole entry, looked up): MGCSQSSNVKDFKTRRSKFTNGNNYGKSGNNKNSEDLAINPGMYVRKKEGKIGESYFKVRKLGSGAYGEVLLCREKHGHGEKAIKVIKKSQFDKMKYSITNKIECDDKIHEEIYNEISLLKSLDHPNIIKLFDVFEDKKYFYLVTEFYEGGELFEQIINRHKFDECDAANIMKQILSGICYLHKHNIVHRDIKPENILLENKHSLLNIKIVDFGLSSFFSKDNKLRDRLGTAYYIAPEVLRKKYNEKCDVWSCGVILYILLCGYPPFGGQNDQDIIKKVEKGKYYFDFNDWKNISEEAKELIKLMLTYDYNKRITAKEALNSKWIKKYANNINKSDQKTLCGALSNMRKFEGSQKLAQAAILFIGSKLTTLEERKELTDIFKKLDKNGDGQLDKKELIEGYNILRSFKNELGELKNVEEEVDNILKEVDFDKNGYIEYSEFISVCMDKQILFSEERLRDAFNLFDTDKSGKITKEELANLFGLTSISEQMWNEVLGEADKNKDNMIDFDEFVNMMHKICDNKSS

For the compound `CCc1c(CCNCCCCCNCCc2ccc(OC)c(OC)c2CC)ccc(OC)c1OC`, the growth inhibition is 1% in assay [1] and 101% (active) in assay [4]. Besides, the inhibition is 59% (active) in assay [2] and -1% in assay [3]. The result in assay [5], in assay [6], in assay [7] and in assay [8] was inactive.

With `C=CCC1OC(=O)c2cc(OC)cc(OC)c21` (stereo not given), the figures for the growth inhibition in assay [1] and in assay [4] were 100% (active) and 95% (active), respectively. In addition, the inhibition was 100% (active) in assay [2] and 2% in assay [3]. The result in assay [5], in assay [6], in assay [7] and in assay [8] was inactive.

Regarding `Cc1ccc(OCC2CCN(c3ncc(C(=O)NC4CC4)cc3Cl)CC2)cc1`, the growth inhibition in assay [1] is 72% (active); in assay [4], 88% (active). For the same compound, the inhibition in assay [2] was 2%; in assay [3], 0%. For the same compound, the result in assay [5], in assay [6], in assay [7] and in assay [8] was inactive.

For the compound `CCCN(CCC)C(=O)c1cc(C(=O)N[C@@H](Cc2ccccc2)[C@H](O)CNC(C)(C)c2cccc(OC)c2)cc(N2CCCCS2(=O)=O)c1`, the growth inhibition was 74% (active) in assay [1] and 99% (active) in assay [4]. Moreover, the values for the inhibition in assay [2] and in assay [3] were 16% and -3%, respectively. The result in assay [5], in assay [6], in assay [7] and in assay [8] was inactive.

For `O=C1c2ccccc2C(=O)N1CCOc1c(Br)cc(Br)cc1CNCCCNc1cc(=O)c2ccccc2[nH]1`, the growth inhibition was 12% in assay [1] and 92% (active) in assay [4]. Also, the inhibition in assay [2] was 10%; in assay [3], -6%. For the same compound, the result in assay [5], in assay [6], in assay [7] and in assay [8] was inactive.

As for `COC(=O)c1ccccc1N1CCN(CCCCNC(=O)c2ccc(NC(=O)c3cc(Cl)cc(Cl)c3)cc2)CC1`, the growth inhibition is 42% in assay [1] and 100% (active) in assay [4]. Also, the inhibition in assay [2] is 20%; in assay [3] it was 0%. For the same compound, the result in assay [5], in assay [6], in assay [7] and in assay [8] was inactive.

`CCSc1ccc(C)cc1CON1C(N)=NC(N)=NC1(C)C`: the growth inhibition in assay [1] is 96% (active); in assay [4], 94% (active). For the same compound, the figures for the inhibition in assay [2] and in assay [3] were 66% (active) and 0%, respectively. Further, the outcome in assay [5], in assay [6], in assay [7] and in assay [8] was inactive.

For `O=C(Nc1cccc(CN2CCCN(Cc3cccnc3)CC2)c1)c1cc2ccccc2s1`, the growth inhibition is 28% in assay [1] and 92% (active) in assay [4]. For the same compound, the figures for the inhibition in assay [2] and in assay [3] were 15% and 1%, respectively. The result in assay [5], in assay [6], in assay [7] and in assay [8] was inactive.

Take `Cc1cc(NN=Cc2cccc(Cl)c2)c2ccccc2n1`: the growth inhibition in assay [1] and in assay [4] was 100% (active) in each case. Moreover, the values for the inhibition in assay [2] and in assay [3] were 22% and 0%, respectively. Further, the result in assay [5], in assay [6], in assay [7] and in assay [8] was inactive.

`CN(C)C(=O)n1cnc(S(=O)(=O)N(C)c2ccc(Cl)cc2)n1`: the growth inhibition in assay [1] is 80% (active); in assay [4], 88% (active). Besides, the inhibition in assay [2] was 7%; in assay [3], 3%. Besides, the outcome in assay [5], in assay [6], in assay [7] and in assay [8] was inactive.

Regarding `CC(C)CN(c1nc(C(=O)NNC(=O)[C@H](CC2CC2)NC(=O)c2cc3cc(OCCN4CCCCC4)ccc3o2)cs1)C1CC1`, the growth inhibition in assay [1] is 98% (active); in assay [4], 97% (active). In addition, the inhibition was 2% in assay [2] and -4% in assay [3]. For the same compound, the result in assay [5], in assay [6], in assay [7] and in assay [8] was inactive.

In the case of `COc1ccc2nccc([C@@H](O)CN3CCC(NCc4nc5c(F)cc(F)cc5[nH]4)CC3)c2c1`, the growth inhibition in assay [1] was 64% (active); in assay [4], 99% (active). Moreover, the inhibition in assay [2] is 19%; in assay [3], 0%. The result in assay [5], in assay [6], in assay [7] and in assay [8] was inactive.

As for `N=C(N)c1ccc2nc(SCc3ccccc3)[nH]c2c1`, the growth inhibition in assay [1] is 100% (active); in assay [4] it was 97% (active). The values for the inhibition in assay [2] and in assay [3] were -1% and 1%, respectively. The outcome in assay [5], in assay [6], in assay [7] and in assay [8] was inactive.

`Fc1ccc2nccc(NN=CC=Cc3ccccc3)c2c1`: the growth inhibition in assay [1] was 77% (active); in assay [4] it was 96% (active). In addition, the values for the inhibition in assay [2] and in assay [3] were 29% and -2%, respectively. For the same compound, the outcome in assay [5], in assay [6], in assay [7] and in assay [8] was inactive.

For the compound `Cc1cccc(Nc2nc(C)cc(N3CCCN(CC4CCCCC4)CC3)n2)c1`, the growth inhibition was 21% in assay [1] and 83% (active) in assay [4]. Moreover, the values for the inhibition in assay [2] and in assay [3] were 20% and -2%, respectively. Moreover, the result in assay [5], in assay [6], in assay [7] and in assay [8] was inactive.

Consider `CCCCNC[C@@H](O)[C@H](Cc1ccccc1)NC(=O)c1cc2c3c(c1)c(CC)cn3CCS(=O)(=O)N2C`, for which the growth inhibition in assay [1] is 98% (active); in assay [4], 99% (active). Moreover, the inhibition in assay [2] is -6%; in assay [3], -3%. Moreover, the outcome in assay [5], in assay [6], in assay [7] and in assay [8] was inactive.

As for `CCn1cc(-c2cc(C(=O)Nc3ccc(OC)cc3C)c3ccccc3n2)c(C)n1`, the growth inhibition in assay [1] is 100% (active); in assay [4], 97% (active). Further, the inhibition in assay [2] was -5%; in assay [3], 2%. The outcome in assay [5], in assay [6], in assay [7] and in assay [8] was inactive.

`COc1ccc(Cl)cc1N1CCN(CCCNC(=O)c2ccc(-c3nc4cc(Cl)c(F)cc4[nH]3)c(F)c2)CC1`: the growth inhibition is 91% (active) in assay [1] and 101% (active) in assay [4]. The inhibition in assay [2] is 21%; in assay [3], 5%. For the same compound, the outcome in assay [5], in assay [6], in assay [7] and in assay [8] was inactive.

With `Cc1nc(N)nc(N)c1C#CC1CCCC1`, the values for the growth inhibition in assay [1] and in assay [4] were 2% and 96% (active), respectively. For the same compound, the values for the inhibition in assay [2] and in assay [3] were 68% (active) and 4%, respectively. The outcome in assay [5], in assay [6], in assay [7] and in assay [8] was inactive.

For `Cc1nc2c(c(O)c1Cl)-c1ccc(Oc3cccc(C(F)(F)F)c3)cc1C2=O`, the growth inhibition is 95% (active) in assay [1] and 94% (active) in assay [4]. The inhibition in assay [2] was 25%; in assay [3] it was -6%. Also, the outcome in assay [5], in assay [6], in assay [7] and in assay [8] was inactive.
